Sampled rows, rich in hits. Any-hit rate of the full collection: about 4.6%.
D1 ag = Allosteric Agonists of the Human D1 Dopamine Receptor: qHTS. AID 504660, 2011. D(1A) dopamine receptor (Homo sapiens), P21728. activation, % at 2 µM. 1% of 360,000 active. HEK293 T-REx D1 cells, calcium flux, agonist mode; note: 0% is about no effect
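Inducible HEK293 T-REx D1 cells, force-coupled to calcium signalling, were plated at 4000 cells/well with tetracycline and held overnight at 30 C. After no-wash calcium dye loading, compound-evoked calcium rise over 180 s flagged agonists.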
D1 antag = Antagonist of Human D 1 Dopamine Receptor: qHTS; activity change, negative = inhibition, % at 10 µM; HEK293 TREx D1 cells, calcium flux, dopamine EC80; stronger effect = lower value; 3.2% of 360,000 active; in the data active = activity change below about -30%; note: % is set by controls: 0 for no effect and ±100 for the full control effect
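Using tetracycline-induced force-coupled D1 Hek293 cells and a calcium dye, signals were followed for 180 s after compound, then for 180 s after EC80 dopamine, to detect inhibitors.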
TRHR agonist = qHTS for Small Molecule Agonists and Allosteric Enhancers of Human TRH Receptor: Primary Screen for Agonists; 0.18% of 360,000 active; TRHR cells, calcium flux fluo-8, FDSS agonist mode; activation, % at 2 µM; AID 493084, 2011; note: 0% is about no effect
Target sequence (P34981 whole entry, looked up): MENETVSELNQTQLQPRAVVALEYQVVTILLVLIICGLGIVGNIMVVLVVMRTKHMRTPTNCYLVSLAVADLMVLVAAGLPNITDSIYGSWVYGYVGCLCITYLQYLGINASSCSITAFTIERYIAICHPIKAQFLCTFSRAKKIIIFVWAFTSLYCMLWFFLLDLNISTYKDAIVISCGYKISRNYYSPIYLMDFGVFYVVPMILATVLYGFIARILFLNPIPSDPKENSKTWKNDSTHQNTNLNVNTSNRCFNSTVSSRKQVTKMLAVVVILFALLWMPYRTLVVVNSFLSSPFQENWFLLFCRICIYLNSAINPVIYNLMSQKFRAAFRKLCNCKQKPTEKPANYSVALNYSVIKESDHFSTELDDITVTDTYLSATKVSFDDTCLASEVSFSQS
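Read-out: compound-evoked intracellular calcium rise in TRHR cells, fluo-8 dye, kinetic FDSS fluorescence at 1 s/cycle following a 10-cycle baseline. Cells cultured overnight before dye loading (30 min–1.5 h, RT).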
TRHR enhancer = qHTS for Small Molecule Agonists and Allosteric Enhancers of Human TRH Receptor: Primary Screen for Enhancers | TRHR cells, fluo-8 calcium fluorescence, EC20 TRH enhancement | enhancement, % at 2 µM | 0.66% of 360,000 active; in the data active = enhancement above about 30%; note: 0% is about no effect
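Enhancer read-out: after compound pinning and an initial kinetic agonist-mode read, an EC20 of TRH (10 nM final) was injected and fluo-8 calcium signal (Ex 480/Em 530) followed at 1 s/cycle for 100 cycles in TRHR-expressing cells.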
D1 potentiator = Potentiators of Human D1 Dopamine Receptor: qHTS; 0.036% of 360,000 active; potentiation, % at 10 µM; HEK293 TREx D1 cells, calcium flux, dopamine EC20 potentiation; in the data active = potentiation above about 30%; note: 0% is about no effect
* hit, by the source's call; . = no result given. Cut-off read from the data, not from the text of the source, unless noted: active = activation above about 30%; inactive = the rest.

SMILES	D1 ag	D1 antag	TRHR agonist	TRHR enhancer	D1 potentiator
O=C(CC1Nc2ccccc2NC1=O)c1ccccc1 (stereo unspecified)	67.9*	1.3	16.5	-3.2	-3.1
O=C(CSc1nnc(CNC(=O)c2ccc(F)cc2)o1)c1ccccc1	4.3	-31.0*	-0.8	-5.0	-9.7
Cn1cccc1C(=O)OCC(=O)Nc1cccc(S(=O)(=O)N2CCOCC2)c1	7.7	3.4	0.3	15.6	-3.6
COc1ccc(OC)c(NC(=O)c2[nH]c(C)c(C(C)=O)c2C)c1	-0.9	10.0	0.1	-0.9	-6.5
O=C(CN1CCCCCCC1)N/N=C/c1ccc([N+](=O)[O-])o1	-1.0	0.0	0.4	-0.9	-3.3
O=C(NCc1ccccc1Cl)c1ccc2c(c1)ncn2-c1cccc(F)c1	3.1	-12.7	0.0	3.0	-6.2
CC1(C)Cc2c(cnn2-c2cccc(F)c2)C(NC(=O)C2CCOCC2)C1 (stereo unspecified)	3.0	-1.1	-0.1	-2.6	-6.0
O=C1c2cccc([N+](=O)[O-])c2C(=O)N1c1c[nH]c(=O)[nH]c1=O	0.9	-11.0	0.0	30.3*	1.3
CC(=O)NC1C(Oc2cccc(C)c2)OC2COC(c3ccco3)OC2C1O (stereo unspecified)	1.1	-39.2*	0.1	7.3	-0.9
Cc1cccc(-n2nnnc2SCC(=O)Nc2ccc(N3CCN(C)CC3)cc2)c1	2.8	-4.6	-0.6	5.7	-9.9
COc1ccccc1C1CCN(Cc2ccccc2)CC1	-0.9	-46.1*	-0.2	-1.7	-22.2
S=C1NC(c2cccs2)=CC(c2ccc(Br)cc2)N1 (stereo unspecified)	1.1	-2.1	0.3	1.9	-1.9
COc1cccc(/C=C/C(=O)NNC(=O)c2ccncc2)c1	2.6	-5.7	0.3	-4.3	-4.9
Cc1ccc(-c2cn3cccnc3n2)cc1NC(=O)Cc1ccccc1	0.9	-72.7*	0.5	4.0	0.2
Cc1noc(C)c1-c1ccc2ncnc(NCc3cccc(-c4ccccc4)c3)c2c1	15.9	-33.9*	0.8	1.4	-6.5
CN(C)CCN(Cc1ccco1)C(=O)c1cc2c(s1)-c1ccccc1OC2	7.1	-70.0*	0.0	1.3	-4.5
CC(Sc1ncnc2sc(-c3ccccc3)cc12)C(=O)N1CCNC1=O (stereo unspecified)	12.9	-40.7*	-0.3	0.0	-1.1
CC(Sc1nc2ccccc2n1C)C(=O)Nc1ccc(N2CCOCC2)cc1 (stereo unspecified)	0.5	-0.5	-0.7	6.6	-0.3
CC1=CC(C)(C)n2c(O)c(N=NC(N)=S)c3cc(C)cc1c32	-1.6	4.6	0.5	-7.0	1.2
CC(C(=O)O)c1ccc(N2Cc3ccccc3C2=O)cc1 (stereo unspecified)	-0.2	6.2	-0.1	1.8	-2.3
Cc1ccc(-n2c(-c3nn(C)cc3Cl)n[nH]c2=S)cc1	2.8	27.7	1.6	31.3*	-3.6
O=c1cc(Nc2ccc3c(c2)OCCO3)[nH]c(=O)n1C1CCCCC1	11.5	7.6	1.0	5.1	1.1
CC(C)N1CCN(Cc2cccn2-c2nccs2)CC1CCO (stereo unspecified)	14.1	5.5	2.4	35.6*	0.7
COc1ccc2oc(C(=O)OCC(=O)Nc3ccc(N4CCOCC4)cc3)c(C)c2c1	0.5	-30.9*	0.3	2.0	-19.8
CC1CCCC(NC(=O)C2CCCN2S(=O)(=O)c2cccc3nsnc23)C1C (stereo unspecified)	1.6	17.4	1.1	35.6*	.
OC(COCCOc1ccc(Br)cc1)CN1CCN(Cc2ccccc2)CC1 (stereo unspecified)	27.4	-31.2*	1.3	10.9	-10.6
Cc1ccc(C(=O)O)cc1NC(=S)NCCc1ccccc1	-0.7	8.1	0.9	6.0	7.0
Clc1ccc(-c2cnc(Oc3ccccc3)nc2)cc1	0.9	-3.0	0.2	-6.9	-3.9
CCOc1ccc(S(=O)(=O)N2CCCC(C(=O)NCc3cccnc3)C2)cc1 (stereo unspecified)	0.6	-31.2*	-0.4	-2.1	-8.8
C=CCSC(=S)Nc1c(C)n(C)n(-c2ccccc2)c1=O	3.2	-1.1	0.7	5.0	1.9

From PubChem
